This is an account of results in PubChem BioAssay (Tox21).

Assay [1] can be described thus: qHTS assay to identify small molecule agonists of the RXR signaling pathway - cell viability counter screen (AID 1159529).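 Note: HEK 293T cells carrying an RXR-alpha UAS beta-lactamase reporter; series mostly up to about 77 µM; nearly all actives have a fitted effect of over 50% in size.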 The gist of the method: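 Viability read-out for the RXR-alpha agonist qHTS: luminescent CellTiter-Glo signal after 30 min at RT. HEK 293T bla reporter cells, 2% charcoal-stripped FBS, 16 hr compound incubation; tetraoctyl ammonium bromide as cytotoxic control.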
(In general: qHTS replaces the single test concentration by a dilution series.)

The nature of assay [2]: qHTS assay to identify small molecule antagonists of the retinoid acid receptor (RAR) signaling pathway - cell viability counter screen (AID 1159551). Note: nearly all actives have a fitted effect of over 35% in size. The gist of the method:
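Cells (C3RL4) are plated, incubated overnight, dosed with compound in DMSO, then given retinol at 1 uM final. After 6 h at 37 C, CellTiter-Glo is added and luminescence read following 30 min at room temperature.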

The nature of assay [3]: qHTS assay to identify small molecule antagonists of the retinoic acid receptor (RAR) signaling pathway (AID 1159552; note: nearly all actives have a fitted effect of over 50% in size; note: potency is the fitted concentration of half-maximal effect). In short, it runs like this:
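Using a RARE-driven luciferase construct in C3RL4 cells, retinol at 1 uM final provided the agonist stimulus while compounds were co-applied. After 6 hours at 37 C, luminescence was recorded to flag inhibitors of retinol signaling.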

The target of assay [4] is Retinoic acid receptor RXR-alpha (Homo sapiens) (UniProt P19793). Briefly: qHTS assay to identify small molecule agonists of the RXR signaling pathway (AID 1159527; calls by dose curve; note: nearly all actives have a fitted effect of over 35% in size). In short, it runs like this: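 Fluorescence ratio readout (460 vs 530 nm) from GeneBLAzer RXR-alpha HEK 293T cells after 16 hr compound treatment; cells seeded 5 hr beforehand in low-serum, charcoal-stripped medium.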
Chain of Retinoic acid receptor RXR-alpha (Homo sapiens) (P19793 whole entry, looked up): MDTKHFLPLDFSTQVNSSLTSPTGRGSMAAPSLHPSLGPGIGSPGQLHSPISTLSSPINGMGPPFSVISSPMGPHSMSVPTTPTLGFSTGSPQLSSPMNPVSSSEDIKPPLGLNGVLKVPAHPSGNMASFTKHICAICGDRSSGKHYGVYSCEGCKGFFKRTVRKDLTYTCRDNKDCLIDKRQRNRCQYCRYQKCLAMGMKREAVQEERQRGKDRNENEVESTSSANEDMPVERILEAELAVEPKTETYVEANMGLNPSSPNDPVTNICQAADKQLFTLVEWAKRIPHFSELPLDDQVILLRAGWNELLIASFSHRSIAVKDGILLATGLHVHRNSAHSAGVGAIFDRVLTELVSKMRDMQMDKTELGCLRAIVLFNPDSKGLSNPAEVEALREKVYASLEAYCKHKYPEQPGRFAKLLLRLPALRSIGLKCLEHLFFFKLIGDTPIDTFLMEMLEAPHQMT

The nature of assay [5]: qHTS assay to identify small molecule agonists of the retinoic acid receptor (RAR) signaling pathway (AID 1159553). Note: potency is the fitted concentration of half-maximal effect. In short, it runs like this: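 Seed C3RL4 reporter cells at 1,000 per well and incubate overnight at 37 C. Add compounds in DMSO, incubate 6 hr. Add luciferase reagent, wait 30 min at room temperature, read luminescence.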
Assay [6] is described as follows: qHTS assay to identify small molecule antagonists of the estrogen related receptor (ERR) signaling pathway - cell viability counter screen (AID 1224818). Note: series mostly up to about 46 µM. The gist of the method:
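ERR cells, 2,000/well; 6 h settle at 37 C/5% CO2; compound pin transfer (DMSO); 17.5 h at 37 C; CellTiter-Fluor, 30 min, fluorescence read.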

A short description of assay [7]: qHTS assay to identify small molecule antagonists of the estrogen related receptor (ERR) signaling pathway (AID 1224819;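 note: luminescence from an ERR-driven luciferase reporter measured with One-Glo reagent; series mostly up to about 46 µM; nearly all actives have a fitted effect of over 50% in size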). The gist of the method:
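qHTS in ERR cells, 2,000/well, 1536 format. Cpd (DMSO) added after 6 h settle, 18 h 37 C. One-Glo luminescence, 30 min RT.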

The nature of assay [8]: qHTS assay to identify small molecule agonists of the estrogen related receptor (ERR) signaling pathway (AID 1224820). In short, it runs like this: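 Following a 6 h settling period, 2,000 ERR cells per well receive DMSO-dissolved compounds by pin tool and incubate 18 h at 37 C; agonist activity is scored from One-Glo luminescence read 30 min post-addition.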
Assay [9] relates to estrogen-related receptor alpha (ERRalpha) with PGC-1alpha coactivator, human. Briefly: qHTS assay to identify small molecule antagonists of the estrogen related receptor signaling pathway with the pleiotropic PPARgamma coactivator (PGC) (AID 1224821; calls by dose curve;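 note: series mostly up to about 46 µM; lower luminescence signal means antagonism of PGC/ERR signalling; nearly all actives have a fitted effect of over 50% in size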). In short, it runs like this: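 Screening used NTP's PGC/ERR cells, dosed via pin tool with compound in DMSO alongside positive and negative controls. After 18 h at 37 C, One-Glo reagent sat 30 min at room temperature before luminescence detection.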

Assay [10] in a line: qHTS assay to identify small molecule antagonists of the estrogen related receptor signaling pathway with the pleiotropic PPARgamma coactivator (PGC) cell viability counter screen (AID 1224822;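 note: series mostly up to about 46 µM; viability read after 17.5 h compound exposure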). The gist of the method:
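Multiplexed viability counter screen run in PGC/ERR cells treated with compounds for 17.5 h at 37 C; live-cell protease signal measured by CellTiter-Fluor fluorescence.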

Structures are written as SMILES. Records with an inconclusive call do not appear. Entries that show only a call come without a potency. The source made the active and inactive calls. Unless noted, calls come from the whole dose curve; as a rule, active = well fitted curve in the direction sought with a large enough effect in the repeat runs; inconclusive = weak or mixed curves; inactive = no such curve, though single readings can be large; an effect the other way counts as inactive or inconclusive.

Consider `O=Cc1ccc(O)c(O)c1O`, for which, in [1], the Potency entry was “inactive”. Besides, the compound was classed as inactive in [2].

As for `CC[C@H]1CC[C@H](NCc2cc3c(cc2OC)[C@H]2C[C@H]2C(=O)N3C)[C@H](c2ccccc2)N1`, in assay [1], the Potency result was “inactive”. Besides, the result in [2] was inactive. In addition, the Potency in assay [3] is 13.7 µM (active).

Turning to `COc1cc(C)ccc1C(C)C`, the Potency result in assay [4] and in assay [5] was “inactive” in each case. Also, in assay [2], the compound was called inactive.

`CCCC1CCC(=O)O1` (centres undefined): the Potency entry in assay [1] was “inactive”. For the same compound, in assay [2], the call was inactive.

For `NNS(=O)(=O)c1ccc(Oc2ccc(S(=O)(=O)NN)cc2)cc1`, the Potency entry in assay [4], in [3] and in assay [5] was “inactive” each time. In assay [2], the compound was called inactive.

Turning to `CNCCC(Oc1ccccc1OC)c1ccccc1` (centres undefined), the Potency result in assay [4] was “inactive”. In addition, the compound was classed as inactive in assay [2], in assay [6], in assay [7], in [8], in assay [9] and in assay [10].

Consider `CN1CCN(C2=Nc3cc(F)ccc3Cc3ccccc32)CC1`, for which the Potency result in [4], in assay [3] and in assay [5] was “inactive” in each case. The result in assay [2] was inactive.

As for `C=CCc1cc(OC)c(O)c(C(=O)NCCO)c1`, the Potency result in [4], in assay [3] and in [5] was “inactive” throughout. Further, the outcome in assay [2] was inactive.

In the case of `O=C1CCCCCCCCCCC(=O)OCCO1`, the Potency result in assay [4] and in assay [5] was “inactive” throughout. Further, in assay [2], the call was inactive.

For `COc1ccc(S(=O)(=O)Nc2nnc(CC(C)C)s2)cc1`, the Potency result in [1], in assay [3] and in assay [5] was “inactive” each time. For the same compound, in assay [2], the result was inactive.

As for `C=CC(C)(O)CC/C=C(\C)CCC=C(C)C` (centres undefined), the Potency entry in assay [1] is “inactive”. The outcome in assay [2] was inactive.

Consider `Clc1cccc(-c2cc(Cl)cc(Cl)c2)c1`, for which the Potency result in assay [4], in [3] and in assay [5] was “inactive” throughout. Besides, the result in assay [2] was inactive.

Consider `CN1CCC[C@@H]1Cc1c[nH]c2ccc(CCS(=O)(=O)c3ccccc3)cc12`, for which, in assay [4], the Potency result was “inactive”. The result in assay [2], in assay [6], in assay [7], in [8] and in assay [10] was inactive.

Consider `C=CC1CO1` (centres undefined), for which the Potency entry in assay [1], in assay [3] and in [5] was “inactive” throughout. Further, the result in [2] was inactive.

Consider `CCOC(=O)COc1ccc2c(c1)CC(NCC(O)c1cccc(Cl)c1)CC2` (centres undefined), for which, in assay [2], the call was inactive. Besides, the Potency result in [3] and in assay [5] was “inactive” in each case.

As for `O=C(O)C(=O)Cc1c[nH]c2ccccc12`, the Potency result in assay [1] was “inactive”. Further, in [2], the call was inactive. Moreover, in [5], the Potency is 34.4 µM (active).

On to `Cc1nc(-c2ccccn2)ncc1C(=O)Nn1cc(C)c2cc(F)ccc21`, for which the compound was classed as inactive in assay [2]. Besides, in [3], the Potency result is “inactive”.

Turning to `CCN(CCCc1ccccc1)CCCc1ccccc1`, in [2], the outcome was inactive. Further, the Potency entry in assay [3] and in assay [5] was “inactive” in each case.

Take `CCCCCCCCCC#N`: the outcome in assay [2] was inactive.
